# High-throughput results (PubChem BioAssay)
# In the library only some 7.5% were active in any assay of this set; here they are far more common.
# Luc counter – counter-screen: inhibitors of Kinase-Glo firefly luciferase | Q27757 | Kinase-Glo luciferase, ATP luminescence, 8 min | Potency, µM (top dose mostly 38.3 µM), hits mostly inhibitors | 200,000 compounds, 0.28% hits; further: nearly all actives have a fitted effect of over 60% in size
#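 Inhibition of Kinase-Glo luciferase light generation was assessed at 10 uM ATP in pH 7.2 imidazole buffer, with luminescence measured after eight minutes at ambient temperature.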
# ELG1 genotoxic – genotoxicity induction in ELG1-luciferase HEK293T cells; HEK293T ELG1-luciferase reporter, luminescence, 16 h; Potency, µM (series often up to 46 µM), usual class: activators; 330,000 compounds, 1.3% hits; further: nearly all actives have a fitted effect of over 60% in size
#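 HEK293T cells expressing luciferase-tagged ELG1 were exposed to compound or DMSO vehicle for 16 hr at 37 °C and 5% CO2. Luciferase activity was then measured with ONE-Glo after 30 min at room temperature.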
# Rab9 promoter act – activates the Rab9 promoter; Huh7 Rab9 promoter-luciferase reporter, luminescence, 24 h; Potency, µM (titrated, usually from 9.22 µM), hits mostly activators; 320,000 compounds, 2.8% hits; AID 485297; further: nearly all actives have a fitted effect of over 60% in size
#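 Cell-based reporter: Huh7 stable for Rab9 promoter-driven luciferase, plated in reduced-serum medium with 10% FBS at 1500 cells/well, compound-treated 24 h at 37 °C, luminescence read after 10 min reagent.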
# SMN2 splice enh – enhancers of SMN2 splice variant expression | HEK293 SMN2-luciferase splicing reporter, luminescence, 30-36 h | Potency, µM (titrated, usually from 46.1 µM), usual class: activators | 210,000 compounds, 2.8% hits; further: nearly all actives have a fitted effect of over 55% in size
#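 HEK293 cells carry an SMN2 minigene-luciferase reporter in which exon 7 inclusion puts luciferase in frame. Cells were seeded at 2000 cells/well, attached for 10-12 hours, then exposed to compounds for 30-36 hours at 37C before ONE-Glo luminescence.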
# FLuc counter – inhibits or activates purified firefly luciferase, miR-21 counter-screen; P08659; Potency, µM (series often up to 57.5 µM), most hits filed as inhibitors; 360,000 compounds, 6.9% hits; purified FLuc, Km substrates, luminescence inhibition; further: nearly all actives have a fitted effect of over 55% in size
# Target sequence (P08659 whole entry, looked up): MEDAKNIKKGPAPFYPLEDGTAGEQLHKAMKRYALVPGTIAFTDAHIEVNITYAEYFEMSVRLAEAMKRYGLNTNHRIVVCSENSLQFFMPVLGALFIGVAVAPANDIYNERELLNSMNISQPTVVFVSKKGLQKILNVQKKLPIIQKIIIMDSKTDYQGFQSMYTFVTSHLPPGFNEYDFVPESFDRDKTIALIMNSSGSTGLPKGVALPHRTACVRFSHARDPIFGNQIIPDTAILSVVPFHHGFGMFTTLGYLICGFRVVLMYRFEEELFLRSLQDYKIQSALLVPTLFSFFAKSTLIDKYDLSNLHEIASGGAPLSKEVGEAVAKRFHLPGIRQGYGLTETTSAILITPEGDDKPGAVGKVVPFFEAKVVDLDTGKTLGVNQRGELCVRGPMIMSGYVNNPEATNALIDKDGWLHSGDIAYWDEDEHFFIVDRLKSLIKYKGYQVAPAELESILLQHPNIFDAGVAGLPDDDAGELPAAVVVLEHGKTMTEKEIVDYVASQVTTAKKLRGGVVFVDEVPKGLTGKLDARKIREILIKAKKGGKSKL
#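 Biochemical qHTS of compounds, final roughly 60 µM downward over six points, against 10 nM purified firefly luciferase using Km concentrations of substrates (10 uM D-luciferin, 10 uM ATP) in Tris acetate pH 7.5 buffer; luminescence output.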
# NPC1 promoter act – activates the NPC1 promoter; Huh7 NPC1 promoter luciferase reporter, 24 h; Potency, µM (highest dose often 9.22 µM), hits mostly activators; 320,000 compounds, 2.4% hits; AID 485313; further: nearly all actives have a fitted effect of over 60% in size
#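 Readout is luciferase luminescence, reflecting NPC1 promoter activation in stably transfected Huh7 cells after 24 h compound exposure at 37 °C in reduced-serum medium with 10% FBS.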
# Numbers stand for hits; – = inactive; ? = inconclusive; · = no result shown; ! = a repeat was not active. The call rests on the fitted dose curve; in most records, active means well fitted curve in the direction sought with a large enough effect; inconclusive means small, poorly fitted or top-dose-only effect, or another doubt; inactive means no such curve, though single readings can be large; an effect the other way counts as inactive or inconclusive.
SMILES,Luc counter,ELG1 genotoxic,Rab9 promoter act,SMN2 splice enh,FLuc counter,NPC1 promoter act
CN(Cc1ccc(F)cc1)C(=O)CCc1nnc(-c2ccccc2)o1,–,?,?,·,17µM,?
CCC(C)NS(=O)(=O)c1ccc(NC(=O)c2cccs2)cc1 (stereo not drawn),–,–,–,·,–,–
Cn1cnc(S(=O)(=O)N2CCC(C(=O)NCc3ccccc3)CC2)c1,·,·,·,·,–,·
CCOC(=O)c1c(C)[nH]c(C(=O)COC(=O)CSC)c1C,–,–,–,–,10.7µM,–
CC(C)(C)NC(=O)Nc1ccc(F)c(Cl)c1,·,–,–,·,?,–
Cc1ccc(OCC(=O)Nc2sc3c(c2C#N)CCC3)cc1,–,?,?,–,4.8µM,?
Cc1ccc2nc(-c3ccc(NC(=O)CCN4C(=O)c5ccccc5C4=O)cc3)sc2c1,–,1.03µM,0.251µM,0.316µM,1.51µM,0.398µM
CC(C)(C)n1ncc2c(=O)n(CC(=O)OCc3ccccc3)cnc21,?,?,1.4µM,–,0.085µM,?
CCOc1cccc(C(=O)c2ccc(O)c(O)c2O)c1,–,·,·,–,·,·
Oc1cccc(/C=N/N=C/c2cccc(O)c2O)c1O,·,?,–,·,1.69µM,–
COc1ccc(CCNC(=O)C2(c3cccs3)CCOCC2)cc1,·,·,·,·,–,·
COc1cccc(-c2nn(-c3ccc(C)cc3)cc2C(=O)N2CCc3cc(OC)c(OC)cc3C2)c1,·,–,–,·,5.4µM,–
Cn1cc(SCC(=O)Nc2ccc3c(c2)OCCO3)c2ccccc21,–,?,–,–,17µM,–
Cc1cccc(NC(=O)Cn2c(SCC(=O)NCc3ccccc3)nc3ccccc32)c1C,·,·,·,·,–,·
CC1CCc2c(sc(NC(=O)COc3ccccc3C(C)(C)C)c2C#N)C1 (stereo not drawn),·,·,·,–,–,·
COC(=O)c1ccc2c(=O)n(CCCCCC(=O)NCc3ccc(Cl)cc3)c(=O)[nH]c2c1,·,·,·,·,–,·
S=C(Nc1nc2c(s1)CCCC2)NC1CC1,·,?,2.51µM,·,12µM,?
Cc1ccc(S(=O)(=O)Nc2cc3c4c(c2)CCN4C(=O)CC3)cc1,·,10µM,–,·,–,–
CCOc1cc(-c2nc3ccccc3s2)ccc1O,·,?,–,·,15.1µM,?
Cc1ccc(NC(=O)Nc2ccc3c(c2)CCC3)c(C)c1,·,–,–,·,–,–
CCOc1cccc(-c2nc3cc(C)ccc3o2)c1,–,?,?,12.6µM,0.953µM,–
COCCCNc1ncnc2sc3c(c12)CCC(C)C3 (stereo not drawn),–,–,–,–,?,–
CNC(=S)N/N=C/c1c(C)nn(-c2ccc(F)cc2)c1Cl,–,–,–,–,–,–
COc1cccc(-n2c(=O)c3sccc3n(Cc3cc(=O)n4cc(Cl)ccc4n3)c2=O)c1,·,·,·,–,–,·
Cc1ccc(CNC(=O)Cc2coc3cc(C)cc(C)c23)cc1,·,·,·,–,–,·
SMILES,Luc counter,ELG1 genotoxic,Rab9 promoter act,SMN2 splice enh,FLuc counter,NPC1 promoter act
NC(=S)N/N=C/c1ccc2cccc(OCc3ccccc3)c2n1,·,–,–,·,–,–
Cc1nnsc1-c1nc2ccccc2[nH]1,–,–,–,–,–,–
CCOc1ccccc1NC(=O)c1c(NCc2ccc(OC)c(OC)c2OC)sc2c1CCC(C)C2 (stereo not drawn),·,·,·,·,–,·
Cc1ccc(OCC(=O)Nc2nnc(S(=O)(=O)N3CCCCCC3)s2)cc1,·,–,–,·,9.5µM!,–
Cc1ccc2c(c1)cc1c(=O)n(CC(=O)N3CCCCC3)nc(C)n12,·,·,·,–,–,·
CCC(=O)c1ccc(OCc2ccccc2)c(OC)c1,–,?,?,14.1µM,?,?
Cc1occc1C(=O)Nc1ccc2c(c1)OCCO2,7.08µM,?,1.26µM,?,8.49µM,3.16µM
COc1ccc(NC(=O)CC(C)S(=O)(=O)c2cc3c(cc2C)NC(=O)CO3)cc1OC (stereo not drawn),·,·,·,·,–,·
COc1cc(OC)c(NC(=O)c2ccc3nc(C(C)C)oc3c2)cc1Cl,·,·,·,·,–,·
